PAX8 reporter: lowers PAX8-driven luciferase in RMG-I cells; RMG-I TPO-luciferase reporter, SteadyGlo, 24 h; inhibition, % at 12.6 µM; 360,000 compounds, 1.2% hits; AID 652154;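 active = mean replicate inhibition at least 60% with every replicate also reaching 60%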;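 also: luciferase light reporting Pax8 driven TPO promoter activity; plate controls were median of neutral control wells for no effect and mitoxantrone controls for full effect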
EWS-Fli block: inhibitors of EWS/Fli oncoprotein transcriptional activity | 350,000 compounds, 0.67% hits | A673 NR0B1-luciferase reporter, viability-normalised | inhibition, % at 12.6 µM;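 active = mean inhibition of at least 50% after viability correction, with every replicate also passing that limit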;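 also: firefly luciferase signal divided by Alamar Blue viability fluorescence both relative to DMSO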
EBV LMP1 NFkB: Epstein-Barr LMP1 NF-kappaB reporter inhibition; LMP1-induced NF-kappaB luciferase reporter cells, luminescence; inhibition, % at 12.5 µM; 350,000 compounds, 0.69% hits; AID 504558; in the data active = inhibition above about 41%;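 also: 0% = neutral control wells and 100% = reference inhibitor control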
TWEAK Fn14 block: inhibitors of TWEAK-Fn14 interaction signaling. TWEAK-stimulated Fn14 reporter cells, luciferase luminescence, 8 h. 360,000 compounds, 2% hits. inhibition, % at 10 µM; in the data active = inhibition above about 50%
TROY NFkB inh: blocks TROY-dependent signaling in reporter cells | Q293 LMP1-TROYcd NF-kB luciferase reporter, 4 h | inhibition, % at 10 µM | 360,000 compounds, 0.98% hits | AID 1347056;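 active = compounds whose plate-normalised and pattern-corrected inhibition of the luciferase reporter signal at the single screening dose is 50% or more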
LGR2 inh: blocks bursicon-induced cAMP signaling via Drosophila LGR2; HEK293 LGR2, CRE-luciferase, bursicon-stimulated, 4 h; inhibition, % at 9.99 µM; 380,000 compounds, 0.35% hits; AID 720647;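 active = drop in luminescence signal, shown as inhibition above about 50% in the replicate tests, limit read from the data, passing the limit was not always enough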;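 also: agonist challenge used bursicon conditioned medium at about half maximal strength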
DNA binding: binds DNA displacing acridine orange; 640 compounds, 2% hits; shares compounds with EWS-Fli block; AC35, µM (series often up to 68 µM), for inactives: top-dose activity change, negative = DNA binding; salmon sperm DNA acridine orange fluorescence polarization;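 active = fitted curve reaches a 35% signal fall AC35 below twice the sample's top valid tested dose, actives reach about 48 µM in these data; inactive = the rest, including activity in the rising direction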;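 also: lower polarization ratio signals compound binding to DNA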
Starred values were filed as active, the others as inactive; x = no result shown; ! = a repeat was not active. The list is not random: actives were taken first. Their share in the collection is about 3.1%.

SMILES	PAX8 reporter	EWS-Fli block	EBV LMP1 NFkB	TWEAK Fn14 block	TROY NFkB inh	LGR2 inh	DNA binding
COc1ccccc1N(/N=C1\Sc2ccccc2C1=O)C(C)=O	-114	54*	-3	79*	78*	x	-12%
C[C@H](CO)N1C[C@H](C)[C@@H](CN(C)Cc2ccc(C(F)(F)F)cc2)OCCCC[C@H](C)Oc2ccc(NS(=O)(=O)c3ccc(F)cc3)cc2C1=O	94*	56*	x	x	x	-13	-4%
CN(C)C(=O)c1cccc(-c2ccc(C3[C@@H]4CN(Cc5nccs5)C[C@H]3N4)cc2)c1 (stereo partly drawn)	-9	59*!	x	x	x	-11	-3%
CN1C(=O)c2cc(NC(=O)Nc3ccccc3)ccc2OC[C@H]2O[C@@H](CC(=O)O)CC[C@@H]21	6	2	x	x	x	-4	x
C[C@@H]1CN([C@H](C)CO)C(=O)c2cc(NC(=O)Nc3cccc4ccccc34)ccc2O[C@@H]1CN(C)Cc1ccc(C(=O)O)cc1	29	7	x	x	x	31	x
Cc1c(C(=O)OCC(C)C)[nH]c2c1C(=O)CC(c1cccs1)C2 (stereo not drawn)	53	x	-8	-2	6	x	x
COC(=O)Cc1[nH]n(-c2nc3ccccc3s2)c(=O)c1C(C)=O	x	x	0	38	21	-39	x
CO[C@@H]1CN(C)C(=O)c2ccc(NC(=O)c3ccno3)cc2OC[C@H](C)NC[C@H]1C	x	-11	x	x	x	-1	x
COc1cc2c(OC(C)=O)c3c(c(-c4ccc5c(c4)OCO5)c2cc1OC)C(=O)OC3	x	65*	-75	-103	-18	x	-11%
COc1ccccc1NC(=O)N1C[C@@H](O)COC[C@H]2O[C@H](CC(=O)NCCc3ccccc3)CC[C@@H]21	-1	0	x	x	x	11	x
CCN(CC)c1ccc(C=Nc2ccccc2)c(O)c1	x	x	-12	-7	-18	x	x
Cc1c(O)ccc2c(-c3ccccc3)cc(=O)oc12	12	5	2	44	45	5	x
C[C@@H]1CN([C@H](C)CO)C(=O)c2cc(NS(=O)(=O)c3ccc(Cl)cc3)ccc2O[C@@H]1CN(C)Cc1ccc(Cl)c(Cl)c1	-3	53*	x	x	x	14	0%
COc1cc2c(cc1NC(=O)CN(C)Cc1ccc(OC)c(OC)c1)oc1ccccc12	25	53*	5	38	24	-8	-6%
N#CC1C=Cc2c(ccc3ccccc23)N1C(=O)c1ccccc1 (stereo not drawn)	6	66*	32	54*	-12	-60	-3%
COc1ccc(/C=N/NC(=O)c2ccn[nH]2)cc1COc1ccc([N+](=O)[O-])c(C)c1	13	-14	x	18	2	10	x
C[n+]1c(/C=C/c2ccc3c(c2)OCO3)ccc2ccccc21	-84	-12	28	82*	81*	-24	x
O=C(NC(=S)Nc1ccc(N2CCCCC2)cc1)c1ccc2c(c1)OCCO2	-53	2	19	55*	77*	x	x
N#Cc1c(N)n(C2OC(CO)C(O)C2O)c2ncnc(N)c12 (stereo not drawn)	109*	27	66*	101*	62*	91*	x
Cc1cccc(C)c1NC(=O)CN1CCN(C(=O)CNC(=O)c2ccc(-c3ccccc3)cc2)CC1	-95	-9	11	-1	11	7	x
CC(C)NC(=O)Nc1ccc2c(c1)C(=O)N([C@H](C)CO)C[C@H](C)[C@H](CN(C)CC1CC1)OCCCC[C@H](C)O2	-25	-4	x	x	x	6	x
O=C(NCCN1CCOCC1)c1ccc(Cl)c([N+](=O)[O-])c1	13	5	17	-6	3	4	x
CCCNC(=O)Nc1ccc2c(c1)OC[C@H](C)N(C(C)=O)C[C@@H](C)[C@@H](OC)CN(C)C2=O	4	3	x	x	x	4	x
C[C@H]1CN([C@@H](C)CO)C(=O)Cc2cc(NC(=O)c3ccncc3)ccc2O[C@@H]1CN(C)Cc1ccc(C(=O)Nc2ccccc2N)cc1	-20	-7	x	x	x	17	x
C[C@H](CO)N1C[C@H](C)[C@@H](CN(C)C(=O)c2ccncc2)OCCCC[C@H](C)Oc2ccc(NS(=O)(=O)c3ccc(F)cc3)cc2C1=O	8	-3	x	x	x	-1	x
SMILES	PAX8 reporter	EWS-Fli block	EBV LMP1 NFkB	TWEAK Fn14 block	TROY NFkB inh	LGR2 inh	DNA binding
COc1cc(/C=N/NS(=O)(=O)c2ccc(C)cc2)ccc1OCc1cccc(C(=O)O)c1	91*	79*	73*	-31	-30	80*	-9%
C[C@H](CO)N1C[C@H](C)[C@H](CN(C)C)Oc2c(NC(=O)Nc3ccc(C(F)(F)F)cc3)cccc2C1=O	19	-6	x	x	x	-5	x
C[C@H](CO)N1C[C@H](C)[C@H](CN(C)Cc2ccc(C(=O)Nc3ccccc3N)cc2)Oc2ccc(NC(=O)C3CC3)cc2CC1=O	5	64*	x	x	x	14	-16%
CCCNC(=O)c1cc2c(c(-c3cccc(-c4cccc(F)c4)c3)n1)[C@@H](CCO)N([S@](=O)C(C)(C)C)C2	13	-6	x	x	x	-5	x
O=C(CCc1ccccc1)NC(c1cccs1)c1cc(Cl)c2cccnc2c1O (stereo not drawn)	78*	58*	54*	9	8	23	-4%
Cc1ccc2c(=O)n3c(nc2c1)C(Cc1ccc(O)cc1)NC(=O)c1cc2ccccc2cc1-3 (stereo not drawn)	45	53*	0	8	37	3	-8%
Cc1nc(Nc2nc3ccccc3o2)nc(C)c1C	-48	0	8	57*	17	x	x
O=C1Nc2cc(C(=O)NCCN3CCCCCC3)ccc2S/C1=C\c1ccccc1	20	60*	0	3	-17	-3	-1%
CN1c2ccc(-c3cccc(C#N)c3)cc2[C@H]2[C@H](CCN2S(=O)(=O)c2ccccc2F)[C@@H]1CO	1	1	x	x	x	-16	x
C[C@@H]1CN([C@H](C)CO)C(=O)c2cc(NS(=O)(=O)c3ccc(Cl)cc3)ccc2O[C@@H](C)CCCCO[C@@H]1CN(C)C	4	1	x	x	x	14	x
CC1(CCc2ccccc2)NC(=O)N(CC(=O)N2CC(=O)Nc3ccccc32)C1=O (stereo not drawn)	7	62*	-4	-4	5	2	-6%
C[C@@H]1CCCCO[C@H](CN(C)S(=O)(=O)c2ccc(F)cc2)[C@@H](C)CN([C@@H](C)CO)C(=O)c2cc(NS(C)(=O)=O)ccc2O1	-21	-7	x	x	x	-5	x
COCC(=O)N[C@H]1C=C[C@@H](CC(=O)NCc2ccc(Cl)cc2)O[C@@H]1CO	5	2	x	x	x	-3	x
C[C@H](CO)N1C[C@H](C)[C@@H](CN(C)Cc2ccccc2)OCCCC[C@H](C)Oc2ccc(NC(=O)Nc3cccc4ccccc34)cc2C1=O	-2	11	x	x	x	-1	x
CCOCCOC(=O)c1[nH]c2c(c1C)C(=O)CC(c1cc(OC)c(OC)c(OC)c1)C2 (stereo not drawn)	24	12	28	2	8	15	x
C[C@H](CO)N1C[C@H](C)[C@H](CN(C)S(=O)(=O)c2ccc(F)cc2)Oc2ccc(NC(=O)c3ccncc3)cc2CC1=O	-14	1	x	x	x	5	x
